Active and inactive are the calls of the source.
Key:
[1] = test system: PRMT1 (protein arginine N-methyltransferase 1); assay: small molecules binding arginine methyltransferase PRMT1 – biochemical, small-molecule microarray, 635 nm fluorescence, primary screen (AID 1088); conditions: higher = more signal;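 further: binding of Prmt1 protein to compounds spotted on small-molecule microarray slides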
[2] = growth effects on S. cerevisiae YJM789 – YJM789 clinical isolate, OD600, 24 h, basal, primary screen (AID 1089); conditions: higher = more signal, called active from +8 up or from −8 down;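 further: growth of clinical yeast isolate S. cerevisiae YJM 789 seeded 1000 cells per well; test concentration not given here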
[3] = S. pombe growth modifiers, basal conditions – strain 972, OD600, 24 h, no modulator, primary screen (AID 1090);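 further: basal condition with compound alone and no growth modifier present; test concentration not given here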; conditions: S. pombe 972 growth, higher = more signal, called active from +8 up or from −8 down
[4] = budding yeast growth modifiers under rapamycin – strain BY4716, OD600, 96 h, primary screen (AID 1091); further: test concentration not given here; conditions: S. cerevisiae BY4716 + rapamycin, higher = more signal, called active from +8 up or from −8 down
[5] = biological target: Torsin-1A-interacting protein 2 (Homo sapiens) (UniProt Q8NFQ8); assay: small molecules binding lysate-expressed LULL1 – cell lysate, human LULL1 lysate, 635/667 nm fluorescence, primary screen (AID 1092); conditions: small-molecule microarray, hLULL1 lysate binding, 635 nm fluorescence; higher = more signal;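 further: probe is lysate of COS7 cells overexpressing human LULL1; score merges per-feature 667 nm fluorescence with signal-to-noise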
[6] = optical density change of DRC41 E. coli – strain DRC41, OD650, 24 h, E. coli filamentation project, primary screen (AID 1093);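 further: MC1000 strain lacking acrAB efflux and sulA so SOS filamentation is blocked; test concentration not given here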; conditions: E. coli DRC41 growth, higher = more signal, called active from +8 up or from −8 down
[7] = probe aLefty2 binding to arrayed compounds – biochemical, biotinylated probe, 635/667 nm fluorescence, primary screen (AID 1094); conditions: small-molecule microarray, higher = more signal;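 further: score merges spot fluorescence near 667 nm with spot signal-to-noise ratio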
[8] = test system: Noggin (protein binding on small-molecule microarray); assay: small molecules binding Noggin protein – biochemical, 635/667 nm fluorescence, primary screen (AID 1095); conditions: 635 nm fluorescence, higher = more signal;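 further: score merges 667 nm feature fluorescence with signal to noise over triplicate slides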
[9] = biological target: Neurogenic locus notch homolog protein 3 (Homo sapiens) (UniProt Q9UM47); assay: small molecules binding NOTCH3 protein – biochemical, 635/667 nm fluorescence, primary screen (AID 1096); conditions: small-molecule microarray, 635 nm fluorescence, higher = more signal
[10] = probe aEGFR binding to arrayed compounds – biochemical, biotinylated probe, 635/667 nm fluorescence, primary screen (AID 1097); conditions: small-molecule microarray, higher = more signal;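 further: probe is a biotinylated anti-EGFR antibody binding compounds printed on slides; score combines fluorescence near 667 nm and signal to noise of each spot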
[11] = test system: Plasmodium falciparum Sir2 (PF13_0152, Sir2A); assay: Plasmodium falciparum Sir2A binding compounds – biochemical, small-molecule microarray, 635 nm fluorescence, primary screen (AID 1098); conditions: fluorescence 635 nm, higher = more signal;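 further: score merges spot fluorescence intensity with its signal-to-noise ratio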
[12] = probe aDKK1 binding to arrayed compounds – biochemical, biotinylated probe, 635/667 nm fluorescence, primary screen (AID 1099); conditions: small-molecule microarray, higher = more signal;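 further: score merges 667nm spot fluorescence with signal to noise across triplicate slides; reference of the scale not given here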
[13] = probe aCHRDL2 binding to arrayed compounds – biochemical, biotinylated probe, 635/667 nm fluorescence, primary screen (AID 1100); conditions: small-molecule microarray, higher = more signal
[14] = change in splice reporter luminescence, either direction, cell-based, HEK293, spliceosome inhibition project, primary screen (AID 1101); conditions: HEK293 splicing luciferase reporter, 24 h, higher = more signal, called active from +8 up or from −8 down;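 further: HEK293 cells carrying a splicing-competent luciferase reporter gene; test concentration not given here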
[15] = biological target: Fibroblast growth factor 10 (Homo sapiens) (UniProt O15520); assay: compounds binding fibroblast growth factor 10 – biochemical, small-molecule microarray, 635 nm fluorescence, primary screen (AID 1102); conditions: FGF10 binding, fluorescence 635 nm, higher = more signal
[16] = test system: glycogen synthase kinase-3 (GSK3A per assay name; protocol says GSK3B); assay: compounds binding glycogen synthase kinase-3 – biochemical, small-molecule microarray, 635 nm fluorescence, GSK3A, primary screen (AID 1103); conditions: fluorescence 635 nm, higher = more signal; further: the record names both GSK3A and GSK3B
[17] = biological target: Epidermal growth factor receptor (Homo sapiens) (UniProt P00533); assay: compounds binding epidermal growth factor receptor – biochemical, small-molecule microarray, 635 nm fluorescence, primary screen (AID 1104); conditions: EGFR binding, higher = more signal;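 further: score merges 667 nm emission intensity with spot signal to noise over triplicate slides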
[18] = biological target: Follistatin-related protein 3 (Homo sapiens) (UniProt O95633); assay: compounds binding follistatin-related protein 3 – biochemical, small-molecule microarray, 635 nm fluorescence, primary screen (AID 1105); conditions: FSTL3 binding, higher = more signal;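 further: score merges emission near 667 nm and signal to noise per printed spot across three slides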
[19] = biological target: Dickkopf-related protein 1 (Homo sapiens) (UniProt O94907); assay: small molecules binding DKK1 protein – biochemical, small-molecule microarray, 635 nm fluorescence scan, primary screen (AID 1106); conditions: higher = more signal;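 further: score merges emission near 667 nm with signal to noise over three replicate slides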
[20] = test system: Inhibin beta A chain (activin A); assay: small molecules binding activin A – biochemical, small-molecule microarray, 635 nm fluorescence scan, primary screen (AID 1107); conditions: INHBA, higher = more signal;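 further: mouse activin A protein probed at 4.33 µg/mL on printed slides; score merges bound-protein fluorescence near 667 nm with spot signal-to-noise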

Sequence of Epidermal growth factor receptor (Homo sapiens) (P00533 whole entry, looked up): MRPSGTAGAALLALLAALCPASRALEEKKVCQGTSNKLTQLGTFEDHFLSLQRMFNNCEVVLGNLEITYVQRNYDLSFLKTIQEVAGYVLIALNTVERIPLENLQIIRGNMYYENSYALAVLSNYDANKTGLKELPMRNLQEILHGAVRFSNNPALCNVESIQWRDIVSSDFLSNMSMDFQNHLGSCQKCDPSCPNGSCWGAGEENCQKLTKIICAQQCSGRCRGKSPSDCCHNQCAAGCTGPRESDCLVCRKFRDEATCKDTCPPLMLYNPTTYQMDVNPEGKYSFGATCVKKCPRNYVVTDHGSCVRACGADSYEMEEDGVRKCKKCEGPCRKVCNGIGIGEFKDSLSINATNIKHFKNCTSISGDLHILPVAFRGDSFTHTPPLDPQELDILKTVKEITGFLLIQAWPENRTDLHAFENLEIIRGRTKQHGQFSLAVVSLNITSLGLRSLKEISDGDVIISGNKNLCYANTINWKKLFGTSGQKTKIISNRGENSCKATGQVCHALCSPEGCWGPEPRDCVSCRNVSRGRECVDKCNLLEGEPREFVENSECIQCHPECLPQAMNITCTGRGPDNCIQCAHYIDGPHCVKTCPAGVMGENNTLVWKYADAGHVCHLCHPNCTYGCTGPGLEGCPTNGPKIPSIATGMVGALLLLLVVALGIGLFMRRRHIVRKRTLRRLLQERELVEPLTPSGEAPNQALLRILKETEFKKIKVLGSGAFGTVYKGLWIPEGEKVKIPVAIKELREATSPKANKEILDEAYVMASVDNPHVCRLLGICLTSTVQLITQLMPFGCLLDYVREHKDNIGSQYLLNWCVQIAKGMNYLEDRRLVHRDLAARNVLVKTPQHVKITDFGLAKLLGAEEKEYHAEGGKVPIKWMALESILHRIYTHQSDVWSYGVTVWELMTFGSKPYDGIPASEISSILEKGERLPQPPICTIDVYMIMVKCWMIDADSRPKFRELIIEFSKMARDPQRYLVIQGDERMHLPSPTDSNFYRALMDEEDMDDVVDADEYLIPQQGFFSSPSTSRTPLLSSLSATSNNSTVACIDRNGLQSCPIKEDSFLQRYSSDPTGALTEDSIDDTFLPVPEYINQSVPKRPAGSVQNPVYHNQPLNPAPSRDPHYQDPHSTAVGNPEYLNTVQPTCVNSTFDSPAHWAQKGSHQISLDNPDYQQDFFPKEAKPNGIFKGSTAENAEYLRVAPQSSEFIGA
Sequence of Torsin-1A-interacting protein 2 (Homo sapiens) (Q8NFQ8 whole entry, looked up): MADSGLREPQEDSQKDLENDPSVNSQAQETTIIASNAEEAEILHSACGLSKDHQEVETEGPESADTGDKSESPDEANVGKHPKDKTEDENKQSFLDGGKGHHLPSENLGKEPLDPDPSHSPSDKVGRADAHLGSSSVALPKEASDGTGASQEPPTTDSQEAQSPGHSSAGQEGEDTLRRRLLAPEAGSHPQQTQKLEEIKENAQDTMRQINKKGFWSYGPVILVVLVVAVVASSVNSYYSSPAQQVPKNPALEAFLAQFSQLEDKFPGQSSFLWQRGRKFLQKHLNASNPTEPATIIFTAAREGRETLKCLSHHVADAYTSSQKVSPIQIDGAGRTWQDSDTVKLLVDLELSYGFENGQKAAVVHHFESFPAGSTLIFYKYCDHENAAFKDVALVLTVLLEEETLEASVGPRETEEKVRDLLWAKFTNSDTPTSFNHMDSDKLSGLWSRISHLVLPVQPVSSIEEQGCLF
Sequence of Neurogenic locus notch homolog protein 3 (Homo sapiens) (Q9UM47 whole entry, looked up): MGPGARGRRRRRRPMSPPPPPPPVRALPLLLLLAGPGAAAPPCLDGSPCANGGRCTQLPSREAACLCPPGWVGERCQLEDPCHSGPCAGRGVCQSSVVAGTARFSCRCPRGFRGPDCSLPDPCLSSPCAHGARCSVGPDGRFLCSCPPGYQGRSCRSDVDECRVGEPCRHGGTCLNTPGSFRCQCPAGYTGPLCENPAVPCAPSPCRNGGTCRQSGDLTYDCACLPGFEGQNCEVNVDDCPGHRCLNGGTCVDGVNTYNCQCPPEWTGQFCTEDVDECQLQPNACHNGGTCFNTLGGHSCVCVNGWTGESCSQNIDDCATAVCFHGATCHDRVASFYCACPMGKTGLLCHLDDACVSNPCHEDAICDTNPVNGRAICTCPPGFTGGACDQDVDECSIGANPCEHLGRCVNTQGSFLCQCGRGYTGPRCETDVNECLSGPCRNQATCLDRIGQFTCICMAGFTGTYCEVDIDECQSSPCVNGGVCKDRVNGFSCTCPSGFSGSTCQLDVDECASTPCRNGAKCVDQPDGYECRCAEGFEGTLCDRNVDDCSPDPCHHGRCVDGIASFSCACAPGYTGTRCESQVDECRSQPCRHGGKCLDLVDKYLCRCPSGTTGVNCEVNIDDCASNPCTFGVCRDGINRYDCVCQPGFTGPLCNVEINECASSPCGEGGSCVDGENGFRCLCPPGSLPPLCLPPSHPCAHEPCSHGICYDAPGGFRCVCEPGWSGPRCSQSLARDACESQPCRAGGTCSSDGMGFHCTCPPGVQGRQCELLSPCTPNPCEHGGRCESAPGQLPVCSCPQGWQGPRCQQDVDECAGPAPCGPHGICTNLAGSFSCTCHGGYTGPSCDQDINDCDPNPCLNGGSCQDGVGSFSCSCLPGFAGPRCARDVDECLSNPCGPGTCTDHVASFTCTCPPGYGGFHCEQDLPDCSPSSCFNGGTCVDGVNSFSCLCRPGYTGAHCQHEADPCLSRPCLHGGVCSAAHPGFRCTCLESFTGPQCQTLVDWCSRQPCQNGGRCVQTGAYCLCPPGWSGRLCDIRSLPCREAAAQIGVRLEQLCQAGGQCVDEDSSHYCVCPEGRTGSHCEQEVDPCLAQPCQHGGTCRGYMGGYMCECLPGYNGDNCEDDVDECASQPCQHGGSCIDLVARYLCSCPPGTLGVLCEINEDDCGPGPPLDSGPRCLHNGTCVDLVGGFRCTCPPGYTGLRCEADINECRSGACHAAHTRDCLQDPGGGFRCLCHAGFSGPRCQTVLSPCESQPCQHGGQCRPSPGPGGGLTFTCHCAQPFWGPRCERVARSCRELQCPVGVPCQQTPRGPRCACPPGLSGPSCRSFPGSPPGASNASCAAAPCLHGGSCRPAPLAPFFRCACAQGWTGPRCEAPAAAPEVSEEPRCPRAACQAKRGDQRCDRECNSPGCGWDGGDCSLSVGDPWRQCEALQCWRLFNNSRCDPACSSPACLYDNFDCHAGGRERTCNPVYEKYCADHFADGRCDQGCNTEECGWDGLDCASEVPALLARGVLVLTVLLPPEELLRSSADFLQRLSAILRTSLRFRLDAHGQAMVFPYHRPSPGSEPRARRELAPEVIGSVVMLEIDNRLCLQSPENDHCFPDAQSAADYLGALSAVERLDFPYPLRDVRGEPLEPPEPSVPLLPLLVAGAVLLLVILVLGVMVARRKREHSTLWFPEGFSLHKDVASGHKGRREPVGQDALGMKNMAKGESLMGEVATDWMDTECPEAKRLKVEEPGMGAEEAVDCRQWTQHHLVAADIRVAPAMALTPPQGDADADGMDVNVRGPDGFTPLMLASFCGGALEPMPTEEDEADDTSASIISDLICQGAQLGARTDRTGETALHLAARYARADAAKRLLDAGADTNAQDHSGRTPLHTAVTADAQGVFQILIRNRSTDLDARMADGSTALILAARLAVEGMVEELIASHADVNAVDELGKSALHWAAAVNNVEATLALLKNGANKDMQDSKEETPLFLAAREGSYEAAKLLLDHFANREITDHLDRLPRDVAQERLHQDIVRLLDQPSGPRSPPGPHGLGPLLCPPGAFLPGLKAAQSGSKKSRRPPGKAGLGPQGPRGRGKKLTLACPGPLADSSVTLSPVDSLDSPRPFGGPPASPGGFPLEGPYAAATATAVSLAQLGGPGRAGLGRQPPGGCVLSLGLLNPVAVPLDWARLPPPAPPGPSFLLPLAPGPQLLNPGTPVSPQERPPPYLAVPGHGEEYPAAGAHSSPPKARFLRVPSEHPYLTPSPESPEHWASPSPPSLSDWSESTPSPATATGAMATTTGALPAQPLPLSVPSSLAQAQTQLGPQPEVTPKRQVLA
Sequence of Follistatin-related protein 3 (Homo sapiens) (O95633 whole entry, looked up): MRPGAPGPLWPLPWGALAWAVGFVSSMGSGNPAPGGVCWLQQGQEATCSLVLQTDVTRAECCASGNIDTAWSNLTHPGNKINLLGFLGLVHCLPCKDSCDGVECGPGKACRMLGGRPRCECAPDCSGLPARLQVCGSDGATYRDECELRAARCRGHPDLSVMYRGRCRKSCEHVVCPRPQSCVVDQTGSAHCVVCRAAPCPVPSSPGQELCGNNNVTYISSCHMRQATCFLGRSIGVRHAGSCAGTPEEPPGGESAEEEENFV
Sequence of Fibroblast growth factor 10 (Homo sapiens) (O15520 whole entry, looked up): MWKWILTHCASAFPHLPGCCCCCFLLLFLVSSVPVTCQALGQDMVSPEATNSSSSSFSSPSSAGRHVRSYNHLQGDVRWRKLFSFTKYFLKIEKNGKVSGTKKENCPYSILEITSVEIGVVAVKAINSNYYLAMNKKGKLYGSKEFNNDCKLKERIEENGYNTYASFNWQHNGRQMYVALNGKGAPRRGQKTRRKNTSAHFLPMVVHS
Sequence of Dickkopf-related protein 1 (Homo sapiens) (O94907 whole entry, looked up): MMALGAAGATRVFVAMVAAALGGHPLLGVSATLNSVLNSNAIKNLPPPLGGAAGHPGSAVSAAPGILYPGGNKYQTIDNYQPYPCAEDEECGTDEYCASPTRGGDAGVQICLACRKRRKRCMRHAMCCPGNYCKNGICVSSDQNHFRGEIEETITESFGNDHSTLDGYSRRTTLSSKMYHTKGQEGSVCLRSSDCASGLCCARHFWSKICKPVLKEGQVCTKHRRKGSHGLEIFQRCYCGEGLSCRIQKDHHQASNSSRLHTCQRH

SMILES | composite z-score [1] | z-score [2] | z-score [3] | z-score [4] | composite z-score [5] | z-score [6] | composite z-score [7] | composite z-score [8] | composite z-score [9] | composite z-score [10] | composite z-score [11] | composite z-score [12] | composite z-score [13] | z-score [14] | composite z-score [15] | composite z-score [16] | composite z-score [17] | composite z-score [18] | composite z-score [19] | composite z-score [20]
COC(=O)C(CC#Cc1ccc2c(c1)[C@]1(C(=O)N2)[C@H](c2ccccc2OCCO)N2[C@H](c3ccccc3)[C@H](c3ccccc3)OC(=O)[C@H]2[C@@H]1C(=O)Nc1nc2ccccc2s1)C(=O)OC | 1.52 | 2.11 (inactive) | 1.03 (inactive) | 1.36 (inactive) | 2.93 | -0.724 (inactive) | -0.0699 | 1.24 | 1.15 | -0.0688 | 1.21 | -0.0226 | -0.0159 | -0.333 (inactive) | 1.3 | 1.21 | 0.312 | 0.806 | 0.171 | 0.245
Cc1ccccc1C(O)C1C=CC2C(=O)N(C)C(=O)C2N1Nc1ccc([N+](=O)[O-])cc1[N+](=O)[O-] (stereo not given) | 1.56 | 0.426 (inactive) | 0.73 (inactive) | 0.969 (inactive) | 3.45 | -1.24 (inactive) | 0.25 | 0.17 | 1.08 | 0.0801 | 0.878 | 0.647 | 0.831 | -0.311 (inactive) | 1.11 | 1.28 | 0.226 | 1.17 | -0.53 | 0.648
COCCOC(=O)N1C(=O)[C@@]2(c3cc(C#CCC(C(=O)OC)C(=O)OC)ccc31)[C@H](C(=O)N1CCCCCCC1)[C@H]1C(=O)O[C@H](c3ccccc3)[C@H](c3ccccc3)N1[C@@H]2c1ccc(O)cc1 | 1.49 | 0.405 (inactive) | -0.866 (inactive) | 1.15 (inactive) | 3.19 | 1.04 (inactive) | 1.06 | 1.37 | 1.07 | 0.456 | 1.36 | 1.7 | 1.41 | 0.0931 (inactive) | 1.2 | 1.3 | 0.783 | 1.45 | 1.07 | 1.63
CCCNC(=O)[C@@H]1c2ccccc2C(=O)N(CC23CC4CC(CC(C4)C2)C3)[C@H]1c1ccc(CO)cc1 | 1.44 | -0.449 (inactive) | -1.63 (inactive) | 0.835 (inactive) | 2.79 | -0.693 (inactive) | 0.267 | 0.406 | 1.1 | 0.167 | 1.6 | 0.831 | 0.718 | -0.254 (inactive) | 1.12 | 1.15 | 0.457 | 1.23 | 1.11 | 0.425
COC(=O)C(CC#Cc1ccc2c(c1)[C@]1(C(=O)N2)[C@H](C(=O)N2CCc3cc(OC)c(OC)cc3C2)[C@H]2C(=O)O[C@H](c3ccccc3)[C@H](c3ccccc3)N2[C@@H]1c1ccc(OCCO)cc1)C(=O)OC | 1.55 | 3.22 (inactive) | 1.63 (inactive) | 5.29 (inactive) | 2.82 | 0.37 (inactive) | 0.128 | 1.3 | 1.07 | 0.174 | 1.08 | 0.0138 | 0.415 | -0.291 (inactive) | 1.39 | 1.3 | 0.732 | 0.94 | 0.544 | 0.614
OCc1ccc(-c2cc[n+](Cc3cccc(OC(F)(F)F)c3)cc2)cc1 | 1.26 | -1.54 (inactive) | -19.5 (active) | 5.75 (inactive) | 1.99 | 0.261 (inactive) | 0.353 | 0.876 | 1.05 | -0.0016 | 0.802 | 0.44 | 0.854 | 1.36 (inactive) | 0.981 | 0.869 | 1.33 | 1.48 | 1.56 | 1.93
CN(C)C(=O)[C@@]1(CCC(=O)OC(C)(C)C)COC(c2ccc(OCCCO)cc2)=N1 | 1.32 | -0.321 (inactive) | -0.369 (inactive) | -0.501 (inactive) | 3.78 | 0.771 (inactive) | 0.112 | 0.74 | 0.0673 | -0.122 | 0.999 | 0.66 | 0.945 | 0.351 (inactive) | 0.625 | -0.459 | -0.785 | -0.326 | -1.19 | 0.279
Cc1ccc(F)cc1S(=O)(=O)N[C@@H]1CCN(C(=O)c2ccc(OC(C)C)cc2)C1 | 0.981 | -0.654 (inactive) | -0.709 (inactive) | -0.966 (inactive) | 1.03 | 0.845 (inactive) | 0.0563 | 0.805 | 1.13 | 0.0225 | 0.416 | -0.274 | -0.734 | -0.0035 (inactive) | 0.969 | 1 | 0.5 | 1.34 | 0.463 | 0.0062
O=C1N(CCS(=O)(=O)c2ccccc2)Cc2ccccc2C[C@@]12COC(c1ccc(OCCCO)cc1)=N2 | 1.54 | 0.978 (inactive) | 0.381 (inactive) | 3.45 (inactive) | 3.04 | 0.937 (inactive) | 0.686 | 0.982 | 1.04 | 0.285 | 1.69 | 1.15 | 1.26 | 0.67 (inactive) | 1.07 | 1.29 | 0.847 | 1.3 | 0.628 | 1.32
CC1CC/C=C\[C@H]2OC34C=CCN(c5ccc(Cl)cc5)C(=O)[C@H]3N(C(CO)C(C)C)C(=O)[C@]4(C)C2C(=O)O1 (stereo not given in full) | -0.538 | 1.04 (inactive) | -0.775 (inactive) | -0.439 (inactive) | 2.25 | -0.304 (inactive) | -0.166 | -0.643 | 0.161 | -0.233 | 1.86 | -0.0977 | 0.281 | 0.323 (inactive) | -0.0355 | -0.364 | -0.799 | -0.786 | -0.717 | 0.813
